Laboratory results published in PubChem BioAssay (Tox21).
“And” between values parts separate entries of the source, which are not always exact repeats. Equal values may be shown once. Records with an inconclusive call do not appear. The source made the active and inactive calls. Calls follow the shape of the dose curve; as a rule, active = well fitted curve in the direction sought with a large enough effect in the repeat runs; inconclusive = weak or mixed curves; inactive = no such curve, though single readings can be large; an effect the other way counts as inactive or inconclusive. Non-standard residues stand in square brackets, D forms with d. Residues, ends and D or L forms follow the SMILES beside them. pGlu = O=C1CC[C@@H](C(=O)O)N1

Key:
[1] = qHTS assay to identify small molecule antagonists of the glucocorticoid receptor (GR) signaling pathway - cell viability counter screen (AID 720693); also: nearly all actives have a fitted effect of over 55% in size
[2] = qHTS assay for identifying genotoxic compounds that show differential cytotoxicity against isogenic chicken DT40 cell lines with known DNA damage response pathways - wild type cell line (AID 743012); also: nearly all actives have a fitted effect of over 60% in size; also: potency is read from the fitted curve at half-maximal effect
How it was run: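 Cytotoxicity in repair-proficient parental chicken DT40 cells serves as the comparator for Rad54/Ku70- and Rev3-deficient lines. Cells were exposed to compounds for 40 h at 37 C/5% CO2, and ATP-based luminescence (CellTiter-Glo) measured viability.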

[3] = qHTS assay for identifying genotoxic compounds that show differential cytotoxicity against isogenic chicken DT40 cell lines with known DNA damage response pathways - Rev3 mutant cell line (AID 743014); also: nearly all actives have a fitted effect of over 55% in size; also: potency is read from the fitted curve at half-maximal effect
[4] = qHTS assay for identifying genotoxic compounds that show differential cytotoxicity against isogenic chicken DT40 cell lines with known DNA damage response pathways - Rad54/Ku70 mutant cell line (AID 743015); also: nearly all actives have a fitted effect of over 60% in size; also: potency is read from the fitted curve at half-maximal effect
[5] = qHTS assay to identify small molecule antagonists of the androgen receptor (AR) signaling pathway - cell viability counter screen (AID 743033; also: nearly all actives have a fitted effect of over 45% in size; also: potency is read from the fitted curve at half-maximal effect)
[6] = qHTS assay to identify small molecule antagonists of the androgen receptor (AR) signaling pathway using the MDA cell line - cell viability counter screen (AID 743041; also: nearly all actives have a fitted effect of over 45% in size)
How it was run: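 qHTS viability read-out; MDA-kb2 AR-luc; R1881-stimulated; 16 h exposure at 37C, 0% CO2; CellTiter-Fluor, 30 min; fluorescence intensity.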

Measured: Potency

O=C(Cn1c(=O)sc2ccc(Cl)cc21)N1CCN(CCO)CC1
inactive: all assays above

CN=C(NC)NCc1ccccc1
inactive: all assays above

Cc1onc(-c2ccccc2)c1C(=O)N[C@@H]1C(=O)N2[C@@H]1SC(C)(C)[C@@H]2C(=O)O
inactive: all assays above

NCCCNCCCCNC(=O)C(O)NC(=O)CCCCCCN=C(N)N (centres undefined)
active: [2] 1.06 µM | [3] 1.68 µM | [4] 0.841 µM
inactive: all other assays above

CC[C@H](CC[C@@H](C)[C@H]1CC[C@H]2[C@@H]3CC=C4C[C@@H](O)CC[C@]4(C)[C@H]3CC[C@]12C)C(C)C
inactive: all assays above

NC[C@@H]1O[C@H](O[C@H]2[C@@H](O)[C@H](O[C@@H]3[C@@H](O)[C@H](N)C[C@H](N)[C@H]3O[C@H]3O[C@H](CN)[C@@H](O)[C@H](O)[C@H]3N)O[C@@H]2CO)[C@H](N)[C@@H](O)[C@@H]1O
inactive: all assays above

CCOC(=O)[C@H](CCc1ccccc1)N[C@H]1CCCN2CCC[C@@H](C(=O)O)N2C1=O
inactive: all assays above

COc1c(O[C@@H]2O[C@H](CO)[C@@H](O)[C@H](O)[C@H]2O)cc2c(c1OC)-c1ccc(SC)c(=O)cc1[C@@H](NC(C)=O)CC2
inactive: all assays above

CC[C@@H]1/C=C(\C)C[C@H](C)C[C@H](OC)[C@H]2O[C@@](O)(C(=O)C(=O)N3CCCC[C@H]3C(=O)O[C@H](/C(C)=C/[C@@H]3CC[C@@H](Cl)[C@H](OC)C3)[C@H](C)[C@@H](O)CC1=O)[C@H](C)C[C@@H]2OC
inactive: all assays above

CO[C@@H]1[C@@H](O[C@@H]2O[C@H](C)[C@@H](O[C@H]3C[C@@](C)(O)[C@@H](OC(=O)CC(C)C)[C@H](C)O3)[C@H](N(C)C)[C@H]2O)[C@@H](CC=O)C[C@@H](C)[C@@H](O)/C=C/C=C/C[C@@H](C)OC(=O)C[C@H]1O
active: [2] 2.66 µM and 3.76 µM | [3] 5.96 µM and 7.5 µM | [4] 6.68 µM and 9.44 µM
inactive: all other assays above

CO[C@H]1C[C@H](O[C@@H]2/C(C)=C/C[C@@H]3C[C@@H](C[C@]4(CC[C@H](C)[C@@H](C5CCCCC5)O4)O3)OC(=O)[C@@H]3C=C(C)/C(=N/O)[C@H]4OC/C(=C\C=C\[C@@H]2C)[C@]43O)O[C@@H](C)[C@@H]1O
inactive: all assays above

C/C=C(/CC[C@@H](C)[C@H]1CC[C@H]2C3=CC[C@H]4[C@H](C)[C@@H](O)CC[C@]4(C)[C@H]3CC[C@]12C)C(C)C
inactive: all assays above

CCCCCCCCCCCCCCCC(=O)O[C@@H]1[C@@H](O)[C@@H](O)[C@@H]([C@H](NC(=O)[C@@H]2C[C@@H](CCC)CN2C)[C@H](C)Cl)O[C@@H]1SC
inactive: all assays above

CC(=O)Nc1c(I)c(C(=O)O)c(I)c(N(C)C(C)=O)c1I
inactive: all assays above

Cc1ccc(S(=O)(=O)NC(=O)N[C@@H](C)Cc2ccccc2)cc1
inactive: all assays above

CN1CCN(C2=Nc3ccccc3Cc3ccccc32)CC1
active: [2] 26.6 µM | [3] 23.7 µM | [4] 29.8 µM
inactive: [1] | [5] | [6]

CCC(=O)O[C@]1(C(=O)CCl)[C@@H](C)C[C@H]2[C@@H]3C[C@H](F)C4=CC(=O)C=C[C@]4(C)[C@@]3(F)[C@@H](O)C[C@@]21C
active: [2] 11.9 µM | [3] 7.5 µM | [4] 23.7 µM
inactive: [1] | [5] | [6]

COc1cc2[nH]c(C)c(CCN3CCN(c4ccccc4)CC3)c2cc1OC
active: [2] 18.8 µM | [3] 26.6 µM | [4] 29.8 µM
inactive: [1] | [5] | [6]

O=P(O)(O)OC[C@H]1O[C@](O)(COP(=O)(O)O)[C@@H](O)[C@@H]1O
inactive: all assays above

C[C@H](O)[C@H](O)[C@H]1CNc2nc(N)[nH]c(=O)c2N1
inactive: all assays above

C[C@H](N)C(=O)N[C@@H](C)P(=O)(O)O
inactive: all assays above

CCCN(CC)C(CC)C(=O)Nc1c(C)cccc1C (centres undefined)
inactive: all assays above

OC[C@H]1O[C@@H](n2cnc3c2NC=NC[C@H]3O)C[C@@H]1O
inactive: all assays above

NC[C@@H]1O[C@H](O[C@H]2[C@@H](O)[C@H](O[C@@H]3[C@@H](O)[C@H](N)C[C@H](N)[C@H]3O[C@H]3O[C@H](CO)[C@@H](O)[C@H](O)[C@H]3N)O[C@@H]2CO)[C@H](N)[C@@H](O)[C@@H]1O
inactive: all assays above

CCCC(=O)Nc1ncnc2c1ncn2[C@@H]1O[C@@H]2COP(=O)(O)O[C@H]2[C@H]1OC(=O)CCC
inactive: all assays above

CCCOc1ccc2nc(NC(=O)OC)sc2c1
active: [2] 2.37 µM | [3] 2.66 µM | [4] 3.35 µM
inactive: all other assays above

C[C@H](CSC(=O)c1ccccc1)C(=O)N1C[C@@H](Sc2ccccc2)C[C@H]1C(=O)O
inactive: all assays above

CC[C@H](C)[C@H](NC(=O)[C@H](Cc1ccccc1)NC(=O)[C@H](C)NC(=O)[C@H](CC(=O)O)NC(=O)[C@H](CCCCN)NC(=O)[C@H](CO)NC(=O)[C@@H]1CCCN1C(=O)[C@@H]1CCC(=O)N1)C(=O)NCC(=O)N[C@@H](CC(C)C)C(=O)N[C@@H](CCSC)C(N)=O ([pGlu]PSKDAFIGLM-NH2)
inactive: all assays above

O=P(O)(O)OC(CO)CO
inactive: all assays above

CNC[C@@H]1CC[C@@H](N)[C@@H](O[C@H]2[C@H](O)[C@@H](O[C@H]3OC[C@](C)(O)[C@H](NC)[C@H]3O)[C@H](N)C[C@@H]2N)O1
inactive: all assays above

O=C(CCCN1CCC(C(=O)c2ccc(F)cc2)CC1)c1ccc(F)cc1
active: [2] 8.41 µM | [3] 3.76 µM | [4] 7.5 µM
inactive: [1] | [5] | [6]

Cc1ccc(/C(=C\CN2CCCC2)c2cccc(/C=C/C(=O)O)n2)cc1
inactive: all assays above

O=C(NNCNNC(=O)c1ccncc1)c1ccncc1
inactive: all assays above

CC(=O)N[C@@H](CC(=O)N[C@@H](CCC(=O)O)C(=O)O)C(=O)O
inactive: all assays above

C[C@]12CC[C@@H]3c4ccc(O)cc4CC[C@H]3[C@@H]1CC[C@@H]2OP(=O)(O)O
inactive: all assays above

COc1ccc(C(=O)CCC(=O)O)c2ccccc12
inactive: all assays above

Cc1ccccc1OCC(O)CNCCOc1ccc(C(N)=O)cc1 (centres undefined)
inactive: all assays above

c1ccc2c(CCC3CCNCC3)c[nH]c2c1
active: [2] 13.3 µM | [3] 29.8 µM | [4] 26.6 µM
inactive: all other assays above

CCCC(=O)O[C@]1(C(=O)COC(C)=O)CC[C@H]2[C@@H]3C[C@H](F)C4=CC(=O)C=C[C@]4(C)[C@@]3(F)[C@@H](O)C[C@@]21C
active: [2] 26.6 µM | [3] 29.8 µM | [4] 29.8 µM
inactive: [1] | [5] | [6]

Cn1c(O)c(N=NC(N)=S)c2ccccc21
active: [2] 5.31 µM | [3] 10.6 µM | [4] 8.41 µM | [5] 2.68 µM
inactive: [1] | [6]

C[C@]12C=CC(=O)C=C1CC[C@@H]1[C@@H]2[C@@H](O)C[C@@]2(C)[C@H]1CC[C@]2(O)C(=O)COC(=O)CCC(=O)O
inactive: all assays above

CC(C(=O)O)c1ccc(N2Cc3ccccc3C2=O)cc1 (centres undefined)
inactive: all assays above

CC(=O)N=c1sc(S(N)(=O)=O)nn1C
inactive: all assays above

CO[C@H]1[C@@H](O)[C@H](N)[C@@H](O[C@H]2O[C@H]([C@H](C)N)CC[C@H]2N)[C@H](O)[C@@H]1N(C)C(=O)CN
inactive: all assays above
